# Reference: PubChem BioAssay AID651818 (Broad Institute, 2012)
# Results with a measured potency or affinity are listed apart. Results filed as inconclusive are left out. Values without a mark were called inactive. No stated cut-off is given here; in the data, inconclusive means activity change below about -55%; inactive means above that.
# Experiment: intracellular Trypanosoma cruzi inhibitors in host cells – cell-based, plate reader, cherry-pick samples, set 3, dose response (AID 651818)
# Details: series mostly up to 10 µM; activity change, negative = inhibition: at the top concentration
row,Compound,"activity change, negative = inhibition"
1,C[C@H]1CN([C@@H](C)CO)C(=O)c2cccc(NC(=O)c3ccncc3)c2O[C@@H]1CN(C)S(=O)(=O)c1ccccc1,16.5%
2,C[C@H](CO)N1C[C@H](C)[C@H](CN(C)Cc2ccc3c(c2)OCO3)Oc2c(NC(=O)Nc3ccc(F)cc3)cccc2C1=O,-43.3%
3,C[C@@H]1CN([C@@H](C)CO)C(=O)c2cccc(NC(=O)c3cnccn3)c2O[C@@H]1CN(C)S(=O)(=O)c1cccs1,-13%
4,C[C@@H]1CCCCO[C@@H](CN(C)Cc2ccc(C(F)(F)F)cc2)[C@@H](C)CN([C@H](C)CO)C(=O)c2cc(NC(=O)Nc3ccc4c(c3)OCO4)ccc2O1,-99.8%
5,C[C@@H]1CN([C@H](C)CO)C(=O)c2cccc(NS(=O)(=O)c3cn(C)cn3)c2O[C@@H]1CN(C)CC1CCCCC1,-17%
6,C[C@@H]1CN([C@H](C)CO)C(=O)c2cccc(NC(=O)c3ccncc3)c2O[C@@H]1CN(C)Cc1ccc(C(=O)O)cc1,18.1%
7,Cc1ccc(S(=O)(=O)Nc2cccc3c2O[C@H](CN(C)C(=O)NC(C)C)[C@@H](C)CN([C@H](C)CO)C3=O)cc1,11.7%
8,Cc1noc(C)c1NC(=O)Nc1cccc2c1O[C@@H](CN(C)Cc1ccc(-c3ccccc3)cc1)[C@@H](C)CN([C@@H](C)CO)C2=O,25.3%
9,Cc1ccc(S(=O)(=O)N(C)C[C@H]2Oc3c(NC(=O)Nc4c(C)noc4C)cccc3C(=O)N([C@@H](C)CO)C[C@H]2C)cc1,4.2%
10,C[C@@H]1CN([C@@H](C)CO)C(=O)c2cccc(NC(=O)Nc3ccccc3)c2O[C@@H]1CN(C)S(=O)(=O)c1cn(C)cn1,-19.1%
11,C[C@H](CO)N1C[C@H](C)[C@H](CN(C)S(C)(=O)=O)Oc2c(NS(=O)(=O)c3ccc(F)cc3)cccc2C1=O,25.3%
12,C[C@H](CO)N1C[C@H](C)[C@@H](CN(C)Cc2ccc3c(c2)OCO3)Oc2c(NS(=O)(=O)c3ccc(Cl)cc3)cccc2C1=O,0.07%
13,C[C@H](CO)N1C[C@H](C)[C@@H](CN(C)S(=O)(=O)c2ccc(Cl)cc2)Oc2c(NC(=O)c3cnccn3)cccc2C1=O,-16.5%
14,C[C@@H]1CN([C@@H](C)CO)C(=O)c2cccc(NS(=O)(=O)c3ccccc3)c2O[C@@H]1CN(C)CC1CC1,-7.83%
15,C[C@H](CO)N1C[C@H](C)[C@@H](CN(C)Cc2ccccc2)Oc2c(NS(C)(=O)=O)cccc2C1=O,26.7% [at 5 µM]
16,Cc1noc(C)c1NC(=O)Nc1cccc2c1O[C@@H](CN(C)C(=O)NC1CCCCC1)[C@@H](C)CN([C@@H](C)CO)C2=O,-25.2%
17,Cc1noc(C)c1S(=O)(=O)N(C)C[C@@H]1Oc2c(NS(=O)(=O)c3cn(C)cn3)cccc2C(=O)N([C@H](C)CO)C[C@@H]1C,-2.56%
18,C[C@@H]1CN([C@@H](C)CO)C(=O)c2cccc(NS(C)(=O)=O)c2O[C@H]1CN(C)C(=O)NC1CCCCC1,-0.449%
19,COc1ccc(NC(=O)N(C)C[C@H]2Oc3c(NC(=O)C4CCOCC4)cccc3C(=O)N([C@H](C)CO)C[C@@H]2C)cc1,-21.6%
20,C[C@H]1CN([C@@H](C)CO)C(=O)c2cccc(NS(=O)(=O)c3cccs3)c2O[C@@H]1CN(C)C(=O)NC1CCCCC1,29.2%
21,Cc1ccc(S(=O)(=O)Nc2cccc3c2O[C@H](CN(C)CC2CCCCC2)[C@@H](C)CN([C@H](C)CO)C3=O)cc1,30.9%
22,C[C@H](CO)N1C[C@H](C)[C@@H](CN(C)S(=O)(=O)c2ccc(Cl)cc2)Oc2c(NC(=O)C3CC3)cccc2C1=O,20.4%
